Here are results for 95 compounds from PubChem BioAssay AID1851 (National Center for Advancing Translational Sciences (NCATS), 2009).

What is called AC50 is the concentration at which the activity in the assay is half-maximal.

Among all 16,000 compounds or so, about 5,700 (36%) were called active. Another 24% or so got no clear call; they are omitted. This is one part of the list. A number with no mark means an inactive call. Calls follow the shape of the dose curve; as a rule, active = well fitted curve in the direction sought with a large enough effect; inconclusive = small, poorly fitted or top-dose-only effect, or effect the other way; inactive = no such curve, though single readings can be large or run the other way.
% is scaled to controls: 0 for no effect and ±100 for the full control effect.

In this experiment the target is Cytochrome P450 1A2 (Homo sapiens) (UniProt P05177). Description: Cytochrome panel assay with activity outcomes. As to conditions: recombinant CYP, pro-luciferin dealkylation, luminescence, p450-cyp1a2; series mostly up to 57.1 µM; activity, negative = inhibition: at the top concentration.
Sequence of Cytochrome P450 1A2 (Homo sapiens) (P05177 whole entry, looked up): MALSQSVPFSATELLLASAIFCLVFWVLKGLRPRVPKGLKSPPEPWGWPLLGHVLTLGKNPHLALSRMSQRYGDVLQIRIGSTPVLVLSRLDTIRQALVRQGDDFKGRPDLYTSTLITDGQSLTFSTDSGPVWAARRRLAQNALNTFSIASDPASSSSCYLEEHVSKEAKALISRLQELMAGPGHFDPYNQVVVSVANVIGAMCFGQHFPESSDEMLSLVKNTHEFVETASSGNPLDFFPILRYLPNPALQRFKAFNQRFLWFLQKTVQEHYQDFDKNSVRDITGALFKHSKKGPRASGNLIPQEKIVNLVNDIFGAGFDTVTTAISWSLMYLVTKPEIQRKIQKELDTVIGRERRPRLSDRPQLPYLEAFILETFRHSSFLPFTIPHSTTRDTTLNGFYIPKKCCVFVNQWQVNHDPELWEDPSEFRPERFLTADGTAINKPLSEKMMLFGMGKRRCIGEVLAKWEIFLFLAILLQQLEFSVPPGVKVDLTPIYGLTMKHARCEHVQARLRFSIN
For `COc1ccc(CNc2ncnc3ccc(-c4ccc(N(C)C)cc4)cc23)c(OC)c1`, the AC50 is 2.51 µM (active).
As to `CCOc1ccc(C2=Nn3c(nnc3-c3ccco3)SC2)cc1`, the AC50 is 2 µM (active).
Turning to `Cc1nc(S(=O)(=O)NC2CCCCC2)c(C#N)c(C)c1Cl`, the AC50 is 10 µM (active).
Regarding `COc1ccccc1CNc1ccnc(-c2ccccc2Cl)n1`, the AC50 was 5.01 µM (active).
As for `Cc1cccc(C(=O)NNC(=O)C(=O)NC(C)(C)C)c1`, the AC50 entry was “inactive”.
For the compound `O=C(O)[C@@H]1[C@@H]2C[C@@H]3[C@@H](OC(=O)[C@@H]31)[C@H]2Br`, the activity, negative = inhibition is -4.92% [at 11.4 µM].
As for `C/C(CC(=O)Nc1cc(C)ccn1)=N\NC(=O)COc1cccc(C)c1`, the half-maximal activity concentration (AC50) is 14.1 µM (active).
On the same count and under the same terms, then `CSc1nc2nc3c(c(=O)n2[nH]1)CN(Cc1ccccc1)CC3`, with 3.16 µM (active).
For `O=C(Nc1ccc(F)cc1Cl)c1ccc2c(=O)n3c(nc2c1)CCCCC3`, the AC50 was 5.01 µM (active).
For `Cc1nn(C(=O)c2cccnc2)c(C)c1Sc1ccc(Br)cc1`, the AC50 is 7.08 µM (active).
Take `FC(F)(F)c1cnc(/C=C/Nc2ccccc2Cl)c(Cl)c1`: the AC50 was 1.41 µM (active).
Consider `Cc1ccc(C(=O)C(OC(=O)CNS(=O)(=O)c2ccccc2)c2ccccc2)cc1` (stereo not given), for which the “activity, negative = inhibition” value was -20.7%.
Take `O=C(C[C@@H]1C=Cc2ccccc2N1C(=O)c1ccccc1)c1ccccc1`: the activity, negative = inhibition is -23.2% [at 2.29 µM].
In the case of `CC(C)CO/N=C1/C[C@@H](O)[C@@H](O)[C@@H]2[C@@H]3C(=O)N(Cc4ccc5c(c4)OCO5)C(=O)[C@H]3CC[C@@H]12`, the “activity, negative = inhibition” value was -7.54% [at 11.4 µM].
As to `CSc1n[nH]c(-c2sccc2OCc2ccc(C)cc2)n1`, the AC50 is 1.41 µM (active).
For the compound `OC[C@@H]1O[C@@H](N2CCN([C@@H]3O[C@@H](CO)[C@@H](O)[C@H](O)[C@H]3O)CC2)[C@@H](O)[C@H](O)[C@H]1O`, the “activity, negative = inhibition” value was -9.68% [at 2.29 µM].
As to `O=C(c1cc2sccc2n1Cc1ccccc1)N1CCN(c2nc3ccccc3s2)CC1`, the AC50 result was “inactive”.
As for `CCCCNC(=O)CCn1c(=S)[nH]c2cc3c(cc2c1=O)OCO3`, the AC50 is 2.51 µM (active).
On to `O=C(NCc1ccccc1Cl)c1ccc2c(=O)n(CCCN3CCCC3=O)c(=S)[nH]c2c1`, for which the “activity, negative = inhibition” value was -29.8%.
For `O=C(COc1ccc2ccccc2c1Br)NNC(=O)Nc1ccccc1`, the AC50 is 5.62 µM (active).
On to `CCOC(=O)CCN1C(=O)[C@H]2[C@H]3[C@H](O)[C@H](O)C/C(=N/OC[C@@H](O)COCc4ccco4)[C@H]3CC[C@@H]2C1=O`, for which the “activity, negative = inhibition” value is -1.05% [at 11.4 µM].
Turning to `CC(C)(C)c1ccc(OCC(=O)O)c(Cl)c1`, the activity, negative = inhibition was -16.2% [at 11.4 µM].
With `Cc1ccc(CS(=O)(=O)CCC(=O)NCCN2CCCC2)cc1`, the “activity, negative = inhibition” value was -5.06%.
In the case of `CCCc1nnc(NC(=O)c2cccs2)s1`, the AC50 was 0.631 µM (active).
Turning to `COc1cc(/C=C(\C#N)C(N)=O)cc(CSc2nc3ccccc3s2)c1O`, the AC50 is 1.26 µM (active).
On to `O=C(N[C@@]1(C(=O)O)C[C@@H]1c1ccccc1)c1ccccc1`, for which the “activity, negative = inhibition” value was 2.45% [at 11.4 µM].
With `CCC1(C)CC(CCNS(=O)(=O)c2ccc(C)cc2)(c2ccc(C)cc2)CCO1` (stereo not given), the “activity, negative = inhibition” value is -17.8%.
In the case of `CCOC(=O)C1=C(c2ccccc2)N=c2s/c(=C\c3ccco3)c(=O)n2C1c1cccs1` (stereo not given), the AC50 was 6.31 µM (active).
With `CO[C@H]1[C@@H](OC(N)=O)[C@H](O)[C@@H](Oc2ccc3c(O)c(NC(=O)c4ccc(O)c(CC=C(C)C)c4)c(=O)oc3c2C)OC1(C)C`, the activity, negative = inhibition is -19.8% [at 25.6 µM].
As to `CCCCn1cnc2c(cnn2-c2ccc(F)cc2)c1=O`, the AC50 was 3.16 µM (active).
As for `Clc1ccccc1-c1nc(-c2ccccc2)n[nH]1`, the AC50 is 1 µM (active).
As for `COc1ccc(N2CCN(Cc3nc4c(c(=O)n(C)c(=O)n4C)n3CC(C)=O)CC2)cc1`, the “activity, negative = inhibition” value is -4.78%.
On to `Cc1cc2c(c(=O)o1)[C@@H](O)[C@H]1O[C@@H]1C2=O`, for which the activity, negative = inhibition is -3.99% [at 11.4 µM].
As to `Cc1ccc(S(=O)(=O)Nc2ccccc2C=O)cc1`, the activity, negative = inhibition is -16% [at 11.4 µM].
For `COc1ccccc1CNc1ncncc1-c1cccc(C#N)c1`, the AC50 was 10 µM (active).
Take `CC[C@@H](c1ccccc1)n1c(=O)n2n(c1=O)[C@H]1[C@H](O)[C@H]3O[C@@H]3/C(=N/OC/C=C(\C)CCC=C(C)C)[C@@H]1CC2`: the activity, negative = inhibition was -18.9% [at 11.4 µM].
As to `CCOc1[nH]n(-c2ccccc2)c(=O)c1C=Nc1ccc(Cl)cc1`, the AC50 is 2 µM (active).
As to `COC(=O)N1CCC2(CC1)CCN(C(c1ccccc1)c1ccccc1)CC2`, the “activity, negative = inhibition” value is 1.02%.
Regarding `COCCn1c(=O)c(-c2ccccc2)nc2cnc(Oc3cccc(Cl)c3)nc21`, the AC50 was 1 µM (active).
For the compound `COc1ccc(-n2c(=O)cnc3cnc(N4CCNCC4)nc32)cc1`, the AC50 is 12.6 µM (active).
`COC(=O)[C@H](N)Cc1ccc(Cl)cc1`: the AC50 is 3.16 µM (active).
As for `Cc1ccc(NC(=O)Nc2ncccc2C)cc1`, the AC50 is 3.55 µM (active).
Turning to `O=C(Cn1c(=O)n(Cc2ccco2)c(=O)c2c3c(sc21)CCCCC3)c1ccccc1`, the AC50 is 12.6 µM (active).
As to `Cc1ccc(S(=O)(=O)NC(=O)CSc2nc3ccccc3s2)cc1`, the “activity, negative = inhibition” value was -28.6%.
Still for that read-out and setting: then `CCOC(=O)c1cn(-c2nc(-c3ccc(Cl)cc3)cs2)c2c(F)c(N3CC(C)OC(C)C3)c(F)cc2c1=O` (stereo not given), with -9.86%.
As to `COc1cccc(-c2nnc3sc(-c4ccc(C)cc4)nn23)c1`, the AC50 was 7.08 µM (active).
Same read-out and setting: then `Oc1ccc(Cc2cc(Cl)cc(Cl)c2O)cc1Cl`, with 1.58 µM (active).
On to `Cc1ccc2cn[nH]c2c1NC(=S)NC(=O)c1ccccc1`, for which the AC50 was 10 µM (active).
On to `Cc1nc(SCc2cccc(Oc3ccccc3)c2)n[nH]1`, for which the AC50 was 17.8 µM (active).
As for `CCOC(=O)c1cccc(C(=O)OCC)n1`, the AC50 was 12.6 µM (active).
On the same count and under the same terms, then `Cc1ccccc1Cn1nc(C)c(NC(=O)c2sc3ccccc3c2Cl)c1C`, with 2.24 µM (active); and `CN(C)c1ncc2nc(-c3ccc(Cl)cc3)c(=O)n(Cc3ccc(F)cc3)c2n1`, with 5.01 µM (active); and `CCCn1nnnc1-c1cc(Cl)cc(Cl)c1`, with 2.82 µM (active).
As to `CC(C)(C)NC(=O)C(Cc1ccccc1)NS(=O)(=O)c1ccc2c(c1)CCC(=O)N2` (stereo not given), the “activity, negative = inhibition” value was -16.2%.
As to `CCCOc1ccc(CSC(CC(=O)O)C(=O)O)cc1` (stereo not given), the “activity, negative = inhibition” value is 12.7%.
Turning to `OCCNc1ncnc2c1ncn2[C@@H]1O[C@@H](CO)[C@H](O)[C@@H]1O`, the activity, negative = inhibition is -20.3% [at 11.4 µM].
With `CCC1CC(CSc2ncn[nH]2)OC1=O` (stereo not given), the “activity, negative = inhibition” value was 0.612%.
As to `Cc1noc(C)c1C(=O)N1CCC2(CCN(Cc3cc(C(F)(F)F)cc(C(F)(F)F)c3)CC2)CC1`, the “activity, negative = inhibition” value was -21.2%.
With `O=C1OCCC1Sc1nnnn1-c1ccccc1` (stereo not given), the “activity, negative = inhibition” value is -19.1%.
As to `Cn1c(=O)c2nc(-c3ccccc3)oc2c2ccccc21`, the AC50 was 0.398 µM (active).
Still for that read-out and setting: then `O=C(Nc1cccc(NC(=O)c2ccccc2[N+](=O)[O-])n1)c1ccccc1[N+](=O)[O-]`, with 8.91 µM (active); and `CCOc1cc(/C=N/n2cnnc2)c(Br)cc1O`, with 10 µM (active).
In the case of `CCOc1ccc(NC(=O)Cn2nnc(C(=O)NCc3ccccc3OC)c2N)cc1`, the “activity, negative = inhibition” value is -18.2%.
Regarding `CC[C@](N)(C(=O)O)C(C)C`, the activity, negative = inhibition was -14.6% [at 11.4 µM].
For `NC(=O)/C(=N\O)c1ccccc1`, the “activity, negative = inhibition” value is 2.26%.
For the compound `Cc1c(C)n(C(=O)CN2CCC(C)CC2)c2ccccc12`, the AC50 is 4.47 µM (active).
`C/C(CCN1CCc2nc(-c3ccccc3)c(-c3ccccc3)cc2C1)=N\O[C@@H](C)c1cc(-c2c(C)cc(C)cc2C)no1`: the activity, negative = inhibition is 9.44% [at 11.4 µM].
For the compound `Cc1cc(C)cc(-n2c(O)c(C=NC3CCS(=O)(=O)C3)c3ccccc3c2=O)c1` (stereo not given), the “activity, negative = inhibition” value is 1.41%.
With `CCCCNc1nc(SC)nc2nc[nH]c12`, the AC50 is 0.316 µM (active).
`O=C(O)Cc1ccc2c(c1)N(S(=O)(=O)c1cccc(C(F)(F)F)c1)CC(C(=O)O)O2` (stereo not given): the “activity, negative = inhibition” value was -19.2%.
On the same count and under the same terms, then `COc1ccc(C(=O)NC2CCN(C(=S)Nc3cccc(C)c3)CC2)cc1`, with 7.46%; and `Cc1c(N2C(=O)CS/C2=N\N=C\c2ccc(Cl)cc2)c(=O)n(-c2ccccc2)n1C`, with -14.7%.
Consider `Cc1cccc(/C(N)=N/OC(=O)CCCN2C(=O)c3ccccc3C2=O)c1`, for which the AC50 was 15.8 µM (active).
As for `O=C(Cn1cnc2ccccc21)NC(c1ccccc1)c1ccccc1`, the “activity, negative = inhibition” value was -4.72%.
With `CC(C)(C)c1onc(OCP(=O)(O)O)c1C[C@@H](N)C(=O)O`, the “activity, negative = inhibition” value was -17.2%.
On the same count and under the same terms, then `N[C@H](C(=O)O)[C@@H](O)c1cnc[nH]1`, with -2.61% [at 11.4 µM]; and `C#C[C@H](N)CCC(=O)O`, with -0.402%.
As to `Cc1nc(SCC(=O)Nc2c(C)nn(C)c2C)c2cnn(-c3ccccc3)c2n1`, the “activity, negative = inhibition” value was -21.6%.
With `COc1ccc(/C=C(\C#N)C(N)=O)cc1OC`, the AC50 is 3.16 µM (active).
Take `CCCCCCCNS(=O)(=O)c1cccc2c(Cl)cccc12`: the AC50 was 6.31 µM (active).
Turning to `CCN(CC)CC[n+]1ccc2c(C)c3[nH]c4ccccc4c3c(C)c2c1`, the concentration at half-maximal activity (AC50) is 2.51 µM (active).
`CSc1nc(C)c(CCOC(=O)c2cccc(C)c2)c(=O)[nH]1`: the “activity, negative = inhibition” value was -10.3%.
On to `O=C(O)c1cc(S(=O)(=O)NCC2CCCO2)ccc1Cl` (stereo not given), for which the “activity, negative = inhibition” value is -17.5%.
Take `CCNc1ncc2nc(-c3cc(F)cc(F)c3)c(=O)n(Cc3cccs3)c2n1`: the AC50 was 5.01 µM (active).
`O=c1ncn(-c2ccccc2F)c2ncccc12`: the “activity, negative = inhibition” value is -9.76%.
As for `c1ccc([C@@H]2CN3CCSC3=N2)cc1`, the AC50 result was “inactive”.
Turning to `COc1ccc(C2CC(C(F)(F)F)n3nc(C(=O)N(C)Cc4cn(C)nc4C)c(Cl)c3N2)cc1` (stereo not given), the “activity, negative = inhibition” value was -44.6%.
Regarding `O=C(O)c1sc2cc(C(F)(F)F)cnc2c1-c1ccccc1`, the “activity, negative = inhibition” value was -9.27%.
`CC(C)NC(=O)N1CCC2(CC1)CCN(C(=O)c1ccco1)CC2`: the “activity, negative = inhibition” value is -8.3%.
For the compound `Cc1cccc(NC(=S)N(CCc2nc3cc(C)c(C)cc3[nH]2)Cc2cccnc2)c1`, the AC50 was 14.1 µM (active).
On the same count and under the same terms, then `Cc1cccc(NC(=O)CSc2nc3nc(C)cc(C)c3c(=O)[nH]2)c1`, with 2 µM (active); and `COCCn1c(=O)c(C)nc2cnc(Oc3ccc(OC)cc3)nc21`, with 15.8 µM (active).
With `N[C@@H](Cc1cccc([N+](=O)[O-])c1)C(=O)O`, the activity, negative = inhibition was -10.6% [at 11.4 µM].
Consider `COc1ccccc1CN1CCC2(CC1)CCN(C(C)=O)CC2`, for which the “activity, negative = inhibition” value is 13.1%.
For the compound `COc1ncc2nc(CCc3ccccc3)c(=O)n(CCC#N)c2n1`, the AC50 was 15.8 µM (active).
